This passage reports growth results from PubChem BioAssay (NCI).

Test systems include NCI-H23 lung; NCI-H226 lung; NCI-H322M lung; HOP-62 NSCLC; NCI-H460 lung; HOP-92 NSCLC; NCI-H522 lung; A549/ATCC NSCLC; 786-0 renal; COLO 205 colon; DU-145 prostate; K-562 leukemia; MALME-3M melanoma; MDA-MB-231 breast; SF-268 CNS; SF-539 CNS; UACC-257 melanoma; M14 melanoma; SF-295 CNS; RXF 393 renal.
Holding throughout (test): NCI-60 one-dose screen, 48 h (100 = growth as untreated, 0 = no growth, -100 = all killed)
Common to all, as to conditions: 10 µM unless noted

About 83,000 compounds went through this panel and 20% of them were active in at least one assay; those are over-represented in the sample as a whole.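 Growth was measured after 48 h exposure to one concentration of compound in 96-well plates. Values under 10 count as active.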 Values without a mark were called inactive. Active and inactive are the calls of the source.

For the compound `NC(=O)Oc1cc(OC(N)=O)cc(N(CCCl)CCCl)c1`, the growth was 50% with NCI-H23 lung; 79.5% in the assay on NCI-H226 lung; 111% in the assay with NCI-H322M lung; 58.5% with HOP-62 NSCLC; 23.9% in the assay with NCI-H460 lung; 75.9% in the assay with HOP-92 NSCLC. For the same compound, the growth with NCI-H522 lung is 17.9%; in the assay with A549/ATCC NSCLC it was 50.6%; with 786-0 renal, 28.6%; in the assay on COLO 205 colon, 86.8%; in the assay with DU-145 prostate, 34.3%; with K-562 leukemia, 55.2%. Further, the growth with MALME-3M melanoma was 80.6%; with MDA-MB-231 breast, 97.9%; in the assay with SF-268 CNS it was 39.7%; in the assay on SF-539 CNS it was 23.3%; in the assay with UACC-257 melanoma, 57.2%; in the assay on M14 melanoma it was 49.4%.

On to `CN1C2CCC1[C@@H](COC(=O)c1ccccc1)[C@@H](O)C2` (stereo not given in full), for which the growth in the assay on NCI-H23 lung was 108%; in the assay with NCI-H226 lung it was 99.6%; with NCI-H322M lung it was 119%; with HOP-62 NSCLC, 99.7%; with NCI-H460 lung, 113%; in the assay with HOP-92 NSCLC it was 69.9%. The growth in the assay on NCI-H522 lung was 64.9%; in the assay on A549/ATCC NSCLC, 99.2%; in the assay with 786-0 renal, 108%; in the assay with COLO 205 colon, 129%; in the assay with DU-145 prostate, 112%; in the assay with K-562 leukemia, 81.3%. Also, the growth in the assay with MALME-3M melanoma is 129%; in the assay with MDA-MB-231 breast it was 103%; in the assay on SF-268 CNS it was 108%; with SF-295 CNS, 112%; in the assay with SF-539 CNS it was 103%; in the assay with UACC-257 melanoma it was 97.1%. The growth with M14 melanoma was 100%.

For the compound `Cc1cc(C(C)(C)C)ccc1O`, the growth is 90.9% with NCI-H23 lung; 92.2% in the assay on NCI-H226 lung; 104% in the assay with NCI-H322M lung; 102% with HOP-62 NSCLC; 105% with NCI-H460 lung; 94.4% with HOP-92 NSCLC. For the same compound, the growth was 104% with A549/ATCC NSCLC; 111% with 786-0 renal; 107% in the assay on COLO 205 colon; 104% in the assay with DU-145 prostate; 103% in the assay with K-562 leukemia; 104% in the assay with MALME-3M melanoma. For the same compound, the growth in the assay with MDA-MB-231 breast is 118%; in the assay with RXF 393 renal it was 102%; in the assay on SF-268 CNS, 97.3%; in the assay on SF-295 CNS, 110%; with SF-539 CNS, 111%; with UACC-257 melanoma it was 100%. The growth in the assay on M14 melanoma was 102%.

Turning to `CC[C@H](C)[C@H](NC(=O)CN(C)C)C(=O)N(C)[C@H](C[C@@H](OC(C)=O)c1nc(C(=O)NC23C4C5C2C2C3C4C52C(=O)OC)cs1)C(C)C` (stereo not given in full), the growth in the assay with NCI-H23 lung is 21.3%; with NCI-H226 lung it was 31.7%; in the assay with NCI-H322M lung, 42.2%; in the assay on HOP-62 NSCLC, 19.4%; with NCI-H460 lung, 3.35% (active); with HOP-92 NSCLC it was 66.1%. The growth in the assay on A549/ATCC NSCLC is 21.3%; in the assay on 786-0 renal, 31.3%; in the assay on COLO 205 colon, -7.69% (active); in the assay on DU-145 prostate, 2.37% (active); with K-562 leukemia, 7.65% (active); with MALME-3M melanoma, 35.1%. For the same compound, the growth with MDA-MB-231 breast is 1.39% (active); in the assay with RXF 393 renal, 2.8% (active); with SF-268 CNS, 21.1%; in the assay with SF-295 CNS, 9.98% (active); with SF-539 CNS it was -1.99% (active); in the assay with UACC-257 melanoma, 49.2%. In addition, the growth with M14 melanoma was -35.8% (active).

`C/C(=C\c1ccn(-c2ccc(N)cc2F)n1)[C@@H]1C[C@@H]2O[C@]2(C)CCC[C@H](C)[C@H](O)[C@@H](C)C(=O)C(C)(C)[C@@H](O)CC(=O)O1`: the growth was 25.2% in the assay on NCI-H23 lung; 35.6% with NCI-H226 lung; 15.5% in the assay with NCI-H322M lung; 36.4% with HOP-62 NSCLC; 11% in the assay with NCI-H460 lung; 49% in the assay with HOP-92 NSCLC. Besides, the growth was 22.5% in the assay with A549/ATCC NSCLC; 18.1% in the assay with 786-0 renal; -5.18% (active) in the assay with COLO 205 colon; -19.4% (active) with DU-145 prostate; 11.8% in the assay on K-562 leukemia; 30.9% in the assay with MALME-3M melanoma. In addition, the growth was 20.8% in the assay with MDA-MB-231 breast; -7.39% (active) with RXF 393 renal; 29.7% in the assay on SF-268 CNS; 8.62% (active) with SF-295 CNS; -4.08% (active) in the assay on SF-539 CNS; 56.3% with UACC-257 melanoma. For the same compound, in the assay on M14 melanoma, the growth is -5.99% (active).

As to `CC[PH+](CC)CC.O=COC1OC([S-])C(OC=O)C(OC=O)C1OC=O.[Au+]` (stereo not given), the growth in the assay on NCI-H23 lung was -57.3% (active); in the assay on NCI-H226 lung, -66.7% (active); in the assay on NCI-H322M lung it was -95.9% (active); in the assay with HOP-62 NSCLC, -83.1% (active); in the assay with NCI-H460 lung, -59% (active); with HOP-92 NSCLC, -86.8% (active). For the same compound, the growth in the assay on A549/ATCC NSCLC was -76.6% (active); in the assay with 786-0 renal, -83.4% (active); with COLO 205 colon it was -84.9% (active); in the assay with DU-145 prostate, -43.7% (active); in the assay on K-562 leukemia it was -6.71% (active); with MALME-3M melanoma, -92.1% (active). The growth with MDA-MB-231 breast is -76.3% (active); with RXF 393 renal it was -91% (active); in the assay on SF-268 CNS, -78.5% (active); in the assay on SF-295 CNS, -16.3% (active); in the assay with SF-539 CNS, -99.2% (active); with UACC-257 melanoma it was -83.6% (active). In addition, in the assay on M14 melanoma, the growth was -63.1% (active).

Take `CC[C@H](C)[C@H](NC(=O)[C@H]1CCCCN1C)C(=O)N(C)[C@H](C(=O)NC12CC(C(=O)N[C@@H](Cc3ccccc3)C[C@H](C)C(=O)OC)(C1)C2)C(C)C`: the growth in the assay with NCI-H23 lung was 97.7%; in the assay on NCI-H226 lung it was 98.8%; in the assay on NCI-H322M lung it was 91.9%; with HOP-62 NSCLC, 92.8%; in the assay on NCI-H460 lung, 101%; with HOP-92 NSCLC it was 98.4%. The growth in the assay on A549/ATCC NSCLC is 92%; in the assay with 786-0 renal it was 103%; with COLO 205 colon, 110%; in the assay on DU-145 prostate, 105%; with K-562 leukemia it was 98.2%; in the assay on MALME-3M melanoma, 106%. Further, the growth in the assay on MDA-MB-231 breast is 110%; in the assay on RXF 393 renal, 108%; in the assay on SF-268 CNS, 90.2%; with SF-295 CNS, 102%; with SF-539 CNS, 100%; in the assay on UACC-257 melanoma, 102%.

Consider `COc1cc(-c2ccc(N)c(OC)c2)ccc1N`, for which the growth in the assay with NCI-H23 lung was 101%; in the assay with NCI-H226 lung, 110%; with NCI-H322M lung it was 84.4%; in the assay with HOP-62 NSCLC, 95.5%; with NCI-H460 lung it was 114%; in the assay on HOP-92 NSCLC it was 110%. The growth is 131% in the assay with NCI-H522 lung; 108% in the assay on A549/ATCC NSCLC; 106% with 786-0 renal; 120% in the assay on COLO 205 colon; 103% in the assay with DU-145 prostate; 138% with K-562 leukemia. The growth with MALME-3M melanoma was 78.1%; in the assay on MDA-MB-231 breast, 103%; in the assay on SF-268 CNS it was 103%; with SF-295 CNS it was 104%; in the assay on SF-539 CNS, 110%; in the assay with UACC-257 melanoma, 134%. Moreover, the growth in the assay with M14 melanoma was 113%.
